Reference: PubChem BioAssay (NCI)
Compounds without any hit were thinned out: in the full panel of roughly 79,000, 15% have a hit. Unmarked numbers belong to inactive results. Calls of active or inactive are those of the source. Cut-off read from the data, not from the text of the source: active = growth inhibition above about 70%; inactive = the rest.

Tests used:
[1] = NCI Yeast Anticancer Drug Screen. Data for the rad52 strain (AID 147);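 note: 0% = growth of vehicle-treated control cultures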; details: S. cerevisiae rad52 mutant growth inhibition, active compounds read high
How it was run: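 The repair-mutant yeast strain was incubated with compounds, then growth was read and inhibition derived relative to vehicle.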

[2] = NCI Yeast Anticancer Drug Screen. Data for the wt1 strain (AID 149);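 note: 0% = growth of vehicle-treated wt1 cultures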; details: S. cerevisiae wt1 strain (SPY 50644) growth inhibition, active compounds read high
How it was run: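 Using yeast strain wt1, compound-induced growth inhibition was determined against vehicle-treated cultures.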

[3] = NCI Yeast Anticancer Drug Screen. Data for the rad50EPP+ strain (AID 151);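 note: 0% = growth of vehicle-treated control cultures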; details: S. cerevisiae rad50 mutant strain, active compounds read high
How it was run: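 Vehicle-normalised growth inhibition; rad50EPP+ yeast strain, altered in DNA damage repair, compound-treated.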

[4] = NCI Yeast Anticancer Drug Screen. Data for the mgt1 strain (AID 153); details: S. cerevisiae mgt1 mutant growth inhibition, active compounds read high
How it was run: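 Vehicle-normalized growth inhibition is determined in mgt1 yeast, a strain selected for a defined alteration in DNA repair or cell cycle control.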

[5] = NCI Yeast Anticancer Drug Screen. Data for the rad50 strain (AID 155);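 note: 0% = growth of vehicle-only cultures of the same strain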; details: S. cerevisiae rad50 strain growth inhibition, active compounds read high
How it was run: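 Relative growth inhibition (compound vs vehicle) was measured in yeast with a defined repair-gene alteration.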

[6] = NCI Yeast Anticancer Drug Screen. Data for the mec2-1 strain (AID 157); details: S. cerevisiae mec2-1 strain, active compounds read high
How it was run: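 Mutant yeast (mec2-1) grown with compound; growth inhibition relative to vehicle control reported.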

[7] = NCI Yeast Anticancer Drug Screen. Data for the rad14 strain (AID 159);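 note: 0% = growth of vehicle-treated control cultures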; details: S. cerevisiae rad14 strain growth inhibition, active compounds read high
How it was run: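 Screen for anticancer potential: a yeast strain altered in DNA damage repair is grown with compound, and reduced growth is quantified against vehicle controls.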

[8] = NCI Yeast Anticancer Drug Screen. Data for the sgs1 mgt1 strain (AID 161);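 note: 0% = growth of cultures given vehicle only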; details: S. cerevisiae sgs1 mgt1 strain, active compounds read high
How it was run: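 Growth of a repair-deficient yeast mutant was monitored after compound treatment and expressed as inhibition relative to vehicle-treated cultures.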

[9] = NCI Yeast Anticancer Drug Screen. Data for the CLN2oe strain (AID 163);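 note: 0% = growth of vehicle-only control cultures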; details: S. cerevisiae CLN2oe strain, active compounds read high
How it was run: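 Compounds are applied to yeast harbouring a defined cell-cycle control change; reduced growth compared with vehicle-treated controls gives the value.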

[10] = NCI Yeast Anticancer Drug Screen. Data for the cln2 rad14 strain (AID 165);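 note: 0% = growth equal to vehicle treated cultures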; details: S. cerevisiae cln2 rad14 strain, active compounds read high
How it was run: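 Readout is yeast growth inhibition versus vehicle-treated controls, using a strain with cln2 and rad14 alterations exposed to compound.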

[11] = NCI Yeast Anticancer Drug Screen. Data for the bub3 strain (AID 167); details: S. cerevisiae bub3 mutant strain, active compounds read high
How it was run: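 Screening used yeast with an engineered genetic alteration affecting cell cycle control. Compound-exposed cultures were compared with vehicle cultures, and reduced growth was taken as inhibition.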

[12] = NCI Yeast Anticancer Drug Screen. Data for the wt2 strain (AID 169);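 note: 0% = growth of vehicle-treated yeast cultures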; details: S. cerevisiae wt2 strain growth inhibition, active compounds read high
How it was run: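 Against vehicle-treated controls, the growth of yeast exposed to each compound was compared, and the inhibition was recorded.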

[13] = NCI Yeast Anticancer Drug Screen. Data for the mlh1 strain (AID 171);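 note: 0% = growth of vehicle-treated control cultures of the same strain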; details: S. cerevisiae mlh1 strain growth inhibition, active compounds read high
How it was run: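 Measured: yeast growth. Reference: vehicle-treated controls. Organism: strain with a defined alteration affecting DNA damage repair or cell cycle control, treated with compound.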

[14] = NCI Yeast Anticancer Drug Screen. Data for the sgs1 strain (AID 173);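 note: 0% = growth of vehicle-only control cultures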; details: S. cerevisiae sgs1 mutant, active compounds read high
How it was run: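 Each compound was added to cultures of the altered yeast strain. Growth was recorded, and inhibition was derived by comparison with vehicle controls.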

[15] = NCI Yeast Anticancer Drug Screen. Data for the mlh1 rad18 strain (AID 175); details: S. cerevisiae mlh1 rad18 strain growth inhibition, active compounds read high
How it was run: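 Genetically defined yeast (DNA repair-deficient) exposed to compounds; growth inhibition determined relative to vehicle.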

[16] = NCI Yeast Anticancer Drug Screen. Data for the rad18 strain (AID 177); details: S. cerevisiae rad18 mutant growth inhibition, active compounds read high
How it was run: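 Vehicle-treated cultures served as the baseline for scoring compound-induced growth inhibition in DNA-repair-mutant yeast.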

[17] = at 5.0 µM (retest, dose inferred, filed as 0.5)
[18] = at 50.0 µM (retest, dose inferred, filed as 5.0)

## CCCN=Cc1cc(Cc2ccc(O)c(C=NCCC)c2)ccc1O
[1]; at 1.2 µM
  growth inhibition: 70% (active)
[1]; at 3.7 µM
  growth inhibition: 95% (active)
[1]; at 11.0 µM
  growth inhibition: 98% (active)
[1]; at 33.0 µM
  growth inhibition: 98% (active)
[1]; at 100.0 µM
  growth inhibition: 97% (active)
[2]; at 1.2 µM
  growth inhibition: 64%
[2]; at 3.7 µM
  growth inhibition: 97% (active)
[2]; at 11.0 µM
  growth inhibition: 98% (active)
[2]; at 33.0 µM
  growth inhibition: 99% (active)
[2]; at 100.0 µM
  growth inhibition: 99% (active)
[3]; at 1.2 µM
  growth inhibition: 27%
[3]; at 3.7 µM
  growth inhibition: 85% (active)
[3]; at 11.0 µM
  growth inhibition: 96% (active)
[3]; at 33.0 µM
  growth inhibition: 98% (active)
[3]; at 100.0 µM
  growth inhibition: 99% (active)
[4]; at 1.2 µM
  growth inhibition: 45%
[4]; at 3.7 µM
  growth inhibition: 97% (active)
[4]; at 11.0 µM
  growth inhibition: 99% (active)
[4]; at 33.0 µM
  growth inhibition: 98% (active)
[4]; at 100.0 µM
  growth inhibition: 97% (active)
[5]; at 1.2 µM
  growth inhibition: 70% (active)
[5]; at 3.7 µM
  growth inhibition: 97% (active)
[5]; [17]
  growth inhibition: 93% (active)
[5]; at 11.0 µM
  growth inhibition: 99% (active)
[5]; at 33.0 µM
  growth inhibition: 99% (active)
[5]; [18]
  growth inhibition: 99% (active)
[5]; at 50.0 µM
  growth inhibition: 91% (active)
[5]; at 100.0 µM
  growth inhibition: 98% (active)
[6]; at 1.2 µM
  growth inhibition: 92% (active)
[6]; at 3.7 µM
  growth inhibition: 98% (active)
[6]; [17]
  growth inhibition: 99% (active)
[6]; at 11.0 µM
  growth inhibition: 99% (active)
[6]; at 33.0 µM
  growth inhibition: 98% (active)
[6]; [18]
  growth inhibition: 99% (active)
[6]; at 50.0 µM
  growth inhibition: 91.5% (active)
[6]; at 100.0 µM
  growth inhibition: 98% (active)
[7]; at 1.2 µM
  growth inhibition: 57%
[7]; at 3.7 µM
  growth inhibition: 97% (active)
[7]; at 11.0 µM
  growth inhibition: 98% (active)
[7]; at 33.0 µM
  growth inhibition: 99% (active)
[7]; at 100.0 µM
  growth inhibition: 98% (active)
[8]; [17]
  growth inhibition: -15%
[8]; [18]
  growth inhibition: -85%
[8]; at 50.0 µM
  growth inhibition: 92.2% (active)
[9]; at 1.2 µM
  growth inhibition: 78% (active)
[9]; at 3.7 µM
  growth inhibition: 97% (active)
[9]; at 11.0 µM
  growth inhibition: 98% (active)
[9]; at 33.0 µM
  growth inhibition: 99% (active)
[9]; at 100.0 µM
  growth inhibition: 98% (active)
[10]; [17]
  growth inhibition: -41%
[10]; [18]
  growth inhibition: -84%
[10]; at 50.0 µM
  growth inhibition: 91.4% (active)
[11]; at 1.2 µM
  growth inhibition: 64%
[11]; at 3.7 µM
  growth inhibition: 95% (active)
[11]; [17]
  growth inhibition: -49%
[11]; at 11.0 µM
  growth inhibition: 98% (active)
[11]; at 33.0 µM
  growth inhibition: 98% (active)
[11]; [18]
  growth inhibition: -86%
[11]; at 50.0 µM
  growth inhibition: 90.8% (active)
[11]; at 100.0 µM
  growth inhibition: 97% (active)
[12]; at 1.2 µM
  growth inhibition: 29%
[12]; at 3.7 µM
  growth inhibition: 98% (active)
[12]; at 11.0 µM
  growth inhibition: 99% (active)
[12]; at 33.0 µM
  growth inhibition: 99% (active)
[12]; at 100.0 µM
  growth inhibition: 98% (active)
[13]; at 1.2 µM
  growth inhibition: 60%
[13]; at 3.7 µM
  growth inhibition: 96% (active)
[13]; at 11.0 µM
  growth inhibition: 98% (active)
[13]; at 33.0 µM
  growth inhibition: 98% (active)
[13]; at 100.0 µM
  growth inhibition: 96% (active)
[14]; at 1.2 µM
  growth inhibition: 58%
[14]; at 3.7 µM
  growth inhibition: 89% (active)
[14]; at 11.0 µM
  growth inhibition: 98% (active)
[14]; at 33.0 µM
  growth inhibition: 98% (active)
[14]; at 100.0 µM
  growth inhibition: 97% (active)
[15]; [17]
  growth inhibition: 98% (active)
[15]; [18]
  growth inhibition: 99% (active)
[15]; at 50.0 µM
  growth inhibition: 89.3% (active)

## OC1(C#CI)CCCCC1
[1]; at 1.2 µM
  growth inhibition: 1%
[1]; at 3.7 µM
  growth inhibition: 43%
[1]; at 11.0 µM
  growth inhibition: 96% (active)
[1]; at 33.0 µM
  growth inhibition: 98% (active)
[1]; at 100.0 µM
  growth inhibition: 99% (active)
[2]; at 1.2 µM
  growth inhibition: -4%
[2]; at 3.7 µM
  growth inhibition: 38%
[2]; at 11.0 µM
  growth inhibition: 96% (active)
[2]; at 33.0 µM
  growth inhibition: 99% (active)
[2]; at 100.0 µM
  growth inhibition: 99% (active)
[3]; at 1.2 µM
  growth inhibition: -16%
[3]; at 3.7 µM
  growth inhibition: 40%
[3]; at 11.0 µM
  growth inhibition: 96% (active)
[3]; at 33.0 µM
  growth inhibition: 99% (active)
[3]; at 100.0 µM
  growth inhibition: 99% (active)
[4]; at 1.2 µM
  growth inhibition: -7%
[4]; at 3.7 µM
  growth inhibition: -3%
[4]; at 11.0 µM
  growth inhibition: 88% (active)
[4]; at 33.0 µM
  growth inhibition: 99% (active)
[4]; at 100.0 µM
  growth inhibition: 99% (active)
[5]; at 1.2 µM
  growth inhibition: -6%
[5]; at 3.7 µM
  growth inhibition: 58%
[5]; [17]
  growth inhibition: 67%
[5]; at 11.0 µM
  growth inhibition: 98% (active)
[5]; at 33.0 µM
  growth inhibition: 99% (active)
[5]; [18]
  growth inhibition: 97% (active)
[5]; at 50.0 µM
  growth inhibition: 99.7% (active)
[5]; at 100.0 µM
  growth inhibition: 99% (active)
[6]; at 1.2 µM
  growth inhibition: -4%
[6]; at 3.7 µM
  growth inhibition: 6%
[6]; [17]
  growth inhibition: -18%
[6]; at 11.0 µM
  growth inhibition: 89% (active)
[6]; at 33.0 µM
  growth inhibition: 99% (active)
[6]; [18]
  growth inhibition: 98% (active)
[6]; at 50.0 µM
  growth inhibition: 99.5% (active)
[6]; at 100.0 µM
  growth inhibition: 100% (active)
[7]; at 1.2 µM
  growth inhibition: -2%
[7]; at 3.7 µM
  growth inhibition: 32%
[7]; at 11.0 µM
  growth inhibition: 98% (active)
[7]; at 33.0 µM
  growth inhibition: 99% (active)
[7]; at 100.0 µM
  growth inhibition: 100% (active)
[8]; [17]
  growth inhibition: -20%
[8]; [18]
  growth inhibition: 97% (active)
[8]; at 50.0 µM
  growth inhibition: 98.6% (active)
[9]; at 1.2 µM
  growth inhibition: -11%
[9]; at 3.7 µM
  growth inhibition: -5%
[9]; at 11.0 µM
  growth inhibition: 82% (active)
[9]; at 33.0 µM
  growth inhibition: 99% (active)
[9]; at 100.0 µM
  growth inhibition: 99% (active)
[10]; [17]
  growth inhibition: -28%
[10]; [18]
  growth inhibition: 98% (active)
[10]; at 50.0 µM
  growth inhibition: 99.2% (active)
[11]; at 1.2 µM
  growth inhibition: -19%
[11]; at 3.7 µM
  growth inhibition: 12%
[11]; [17]
  growth inhibition: -35%
[11]; at 11.0 µM
  growth inhibition: 97% (active)
[11]; at 33.0 µM
  growth inhibition: 99% (active)
[11]; [18]
  growth inhibition: 97% (active)
[11]; at 50.0 µM
  growth inhibition: 99.3% (active)
[11]; at 100.0 µM
  growth inhibition: 99% (active)
[12]; at 1.2 µM
  growth inhibition: -7%
[12]; at 3.7 µM
  growth inhibition: 28%
[12]; at 11.0 µM
  growth inhibition: 98% (active)
[12]; at 33.0 µM
  growth inhibition: 99% (active)
[12]; at 100.0 µM
  growth inhibition: 100% (active)
[13]; at 1.2 µM
  growth inhibition: -14%
[13]; at 3.7 µM
  growth inhibition: 17%
[13]; at 11.0 µM
  growth inhibition: 96% (active)
[13]; at 33.0 µM
  growth inhibition: 99% (active)
[13]; at 100.0 µM
  growth inhibition: 99% (active)
[14]; at 1.2 µM
  growth inhibition: 1%
[14]; at 3.7 µM
  growth inhibition: 37%
[14]; at 11.0 µM
  growth inhibition: 96% (active)
[14]; at 33.0 µM
  growth inhibition: 99% (active)
[14]; at 100.0 µM
  growth inhibition: 99% (active)
[15]; [17]
  growth inhibition: -52%
[15]; [18]
  growth inhibition: 97% (active)
[15]; at 50.0 µM
  growth inhibition: 99.1% (active)
[16]; at 1.2 µM
  growth inhibition: 3%
[16]; at 3.7 µM
  growth inhibition: 60%
[16]; at 11.0 µM
  growth inhibition: 96% (active)
[16]; at 33.0 µM
  growth inhibition: 99% (active)
[16]; at 100.0 µM
  growth inhibition: 99% (active)
